Data taken from PubChem BioAssay (Tox21).
Inconclusive results are not listed. Calls of active or inactive are those of the source. Unless noted, the call rests on the fitted dose curve; in most records, active means well fitted curve in the direction sought with a large enough effect in the repeat runs; inconclusive means weak or mixed curves; inactive means no such curve, though single readings can be large; an effect the other way counts as inactive or inconclusive.

What was measured:
[1] = qHTS assay to identify small molecule agonists of the TGF-beta/Smad signaling pathway - cell viability counter screen (AID 1346829); further: top concentration of the series differs between compounds; nearly all actives have a fitted effect of over 45% in size
Outline: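 Tox21 qHTS format: SBE-bla HEK 293T cells treated with DMSO-dissolved compounds for 5 hr; CellTiter-Glo luminescence after 30 min at room temperature.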

[2] = qHTS assay to identify small molecule agonists of the TGF-beta/Smad signaling pathway (AID 1346859; active means well fitted activation curve with a large enough effect in the signal ratio in the repeat runs, not every such curve was filed as active; the % refers to the signal ratio; further: series mostly up to about 77 µM)
Outline: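 Smad-responsive beta-lactamase reporter cells (HEK 293T) received compounds from DMSO stocks after overnight attachment, were incubated 5 hr, then treated 2 hr with FRET substrate before dual-emission fluorescence measurement (405 nm excitation).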

[3] = molecular target: Thyrotropin-releasing hormone receptor (Homo sapiens) (UniProt P34981); assay: qHTS assay to identify small molecule antagonists of the thyrotropin-releasing hormone receptor (TRHR) signaling pathway (AID 1346877; active means well fitted inhibition curve with a large enough effect in the repeat runs, not every such curve was filed as active; further: series mostly up to about 51 µM)
Chain of Thyrotropin-releasing hormone receptor (Homo sapiens) (P34981 whole entry, looked up): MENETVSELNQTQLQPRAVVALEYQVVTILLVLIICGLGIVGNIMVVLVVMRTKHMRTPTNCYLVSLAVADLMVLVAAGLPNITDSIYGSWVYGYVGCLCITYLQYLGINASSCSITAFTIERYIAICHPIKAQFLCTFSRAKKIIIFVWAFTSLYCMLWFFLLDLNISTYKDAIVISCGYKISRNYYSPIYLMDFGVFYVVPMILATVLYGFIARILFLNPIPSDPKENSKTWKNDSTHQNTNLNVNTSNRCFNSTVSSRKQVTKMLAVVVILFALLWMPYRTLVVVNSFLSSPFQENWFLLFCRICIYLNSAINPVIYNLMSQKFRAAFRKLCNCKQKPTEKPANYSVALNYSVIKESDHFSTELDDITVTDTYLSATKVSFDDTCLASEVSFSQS
Outline: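 Calcium signal in dye-loaded TRHR/HEK293 cells; compounds added 5 min before TRH (1 nM final); fluorescence monitored 3 min at 1 s steps.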

[4] = molecular target: Thyrotropin-releasing hormone receptor (Homo sapiens) (UniProt P34981); assay: qHTS assay to identify small molecule agonists of the thyrotropin-releasing hormone receptor (TRHR) signaling pathway (AID 1346891; calls by dose curve;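 further: HEK293 cells expressing TRHR with calcium dye readout; series mostly up to about 58 µM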)
Outline: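 Agonist-mode calcium mobilisation screen: TRHR-transfected HEK293 cells cultured overnight (18 h), dye-loaded for 2 h at 37 °C, exposed to compounds, and monitored by fluorescence for 3 min.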

[5] = Human pregnane X receptor (PXR) small molecule agonists, qHTS cell viability counter screen (AID 1346977); further: nearly all actives have a fitted effect of over 50% in size
Outline: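 Measures live-cell protease fluorescence (CellTiter-Fluor) in PXR-Luc HepG2 cells treated 24hr with compounds at 37C. Cells had 5hr to attach before pin transfer of DMSO solutions.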

[6] = Caspase-3/7 induction in HepG2 cells by small molecules, qHTS assay (AID 1346978); further: nearly all actives have a fitted effect of over 15% in size
Outline: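 Wild-type HepG2 cells (2,000/well) were settled 5 h at 37 C, 5% CO2, then exposed to compounds in DMSO for 17 h. Caspase-3/7 activity was read by luminescence 30 min after adding Caspase-Glo 3/7 reagent at room temperature.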

[7] = Caspase-3/7 induction in CHO-K1 cells by small molecules, qHTS cell viability counter screen (AID 1346979); further: nearly all actives have a fitted effect of over 35% in size
Outline: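 In the same wells as the caspase read, viability of compound-treated wild-type CHO-K1 cells was assessed using CellTiter-Fluor, added after 16hr at 37C and measured by fluorescence following 1hr further incubation.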

[8] = Caspase-3/7 induction in CHO-K1 cells by small molecules, qHTS assay (AID 1346980); further: nearly all actives have a fitted effect of over 15% in size
Outline: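 Wild-type cells were seeded at 1,500 per well and settled 5 hr at 37 C, 5% CO2, then exposed to DMSO-dissolved compounds for 17 hr. Caspase-Glo 3/7 reagent was added, and luminescence was read after 30min at room temperature.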

[9] = molecular target: Nuclear receptor subfamily 1 group I member 2 (Homo sapiens) (UniProt O75469); assay: Human pregnane X receptor (PXR) small molecule agonists, qHTS assay (AID 1346982); further: nearly all actives have a fitted effect of over 35% in size
Chain of Nuclear receptor subfamily 1 group I member 2 (Homo sapiens) (O75469 whole entry, looked up): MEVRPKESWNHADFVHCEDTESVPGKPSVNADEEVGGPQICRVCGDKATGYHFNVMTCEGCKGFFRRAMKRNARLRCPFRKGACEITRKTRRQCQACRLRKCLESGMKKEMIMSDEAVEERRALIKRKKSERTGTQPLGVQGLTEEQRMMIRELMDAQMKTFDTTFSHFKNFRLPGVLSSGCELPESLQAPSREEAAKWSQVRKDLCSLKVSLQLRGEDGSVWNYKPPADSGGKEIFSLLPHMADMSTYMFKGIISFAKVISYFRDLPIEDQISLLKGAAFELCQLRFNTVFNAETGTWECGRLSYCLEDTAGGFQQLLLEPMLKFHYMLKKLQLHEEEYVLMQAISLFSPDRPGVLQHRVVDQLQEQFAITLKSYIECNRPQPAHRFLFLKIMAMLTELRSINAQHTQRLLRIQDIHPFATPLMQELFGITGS
Outline: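 Tox21 qHTS; PXR-Luc HepG2; compounds pinned from DMSO; 24 hr, 37 C; ONE-Glo luciferase detection, 30 min room temperature.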

[10] = molecular target: Cytochrome P450 2C19 (Homo sapiens) (UniProt P33261); assay: Cytochrome P450 Family 2 Subfamily C Member 19 (CYP2C19) small molecule antagonists: luciferase reporter qHTS assay (AID 1671197); further: series mostly up to about 120 µM; nearly all actives have a fitted effect of over 65% in size
Chain of Cytochrome P450 2C19 (Homo sapiens) (P33261 whole entry, looked up): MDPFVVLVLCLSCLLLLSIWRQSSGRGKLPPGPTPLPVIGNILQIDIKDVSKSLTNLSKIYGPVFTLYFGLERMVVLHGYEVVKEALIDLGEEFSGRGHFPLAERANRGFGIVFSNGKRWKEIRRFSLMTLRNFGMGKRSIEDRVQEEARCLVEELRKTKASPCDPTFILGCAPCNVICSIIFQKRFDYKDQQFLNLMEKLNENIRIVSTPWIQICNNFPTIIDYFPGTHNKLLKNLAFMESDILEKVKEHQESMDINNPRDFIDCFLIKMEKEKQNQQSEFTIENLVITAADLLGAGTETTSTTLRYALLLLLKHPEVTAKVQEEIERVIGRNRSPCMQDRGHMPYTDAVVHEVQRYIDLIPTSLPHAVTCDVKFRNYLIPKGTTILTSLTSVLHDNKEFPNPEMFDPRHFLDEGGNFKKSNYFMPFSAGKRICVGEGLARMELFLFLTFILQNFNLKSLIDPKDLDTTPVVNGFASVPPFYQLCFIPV
Outline: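 Relative luminescence units recorded 20 min after the detection reagent stopped a 1 h, 37C CYP2C19 reaction on proluciferin substrate, which was started by NADPH regeneration following 10 min room-temperature compound preincubation; ketoconazole positive control.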

[11] = molecular target: Cytochrome P450 2C9 (Homo sapiens) (UniProt P11712); assay: Cytochrome P450 Family 2 Subfamily C Member 9 (CYP2C9) small molecule antagonists: luciferase reporter qHTS assay (AID 1671198); further: nearly all actives have a fitted effect of over 50% in size; further: potency means the concentration at half of the fitted maximal effect
Chain of Cytochrome P450 2C9 (Homo sapiens) (P11712 whole entry, looked up): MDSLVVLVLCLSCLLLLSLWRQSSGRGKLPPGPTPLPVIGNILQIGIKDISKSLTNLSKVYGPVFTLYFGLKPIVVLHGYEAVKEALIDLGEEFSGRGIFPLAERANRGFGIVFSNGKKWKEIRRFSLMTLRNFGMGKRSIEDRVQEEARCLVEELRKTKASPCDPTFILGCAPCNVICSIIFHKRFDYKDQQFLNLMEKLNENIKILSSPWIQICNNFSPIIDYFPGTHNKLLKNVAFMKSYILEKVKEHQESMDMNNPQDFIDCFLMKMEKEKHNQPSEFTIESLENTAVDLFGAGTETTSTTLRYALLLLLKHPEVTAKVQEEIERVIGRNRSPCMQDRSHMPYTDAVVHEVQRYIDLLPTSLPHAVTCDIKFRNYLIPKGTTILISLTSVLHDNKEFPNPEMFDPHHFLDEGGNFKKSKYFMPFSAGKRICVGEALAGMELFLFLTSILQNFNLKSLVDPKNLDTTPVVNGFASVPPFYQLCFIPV
Outline: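 CYP2C9 activity was measured with a P450-Glo proluciferin substrate. Enzyme–substrate mix was held with compound for 10 min at room temperature, then NADPH regeneration solution was added for 1 h at 37C. Luciferin product was read as luminescence.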

[12] = Caspase-3/7 induction in HepG2 cells by small molecules, qHTS cell viability counter screen (AID 1346981); further: series mostly up to about 92 µM; nearly all actives have a fitted effect of over 30% in size
Outline: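 After a 5-hr attachment period at 37 C and 5% CO2, wild-type HepG2 cells received compounds in DMSO. Sixteen hours later CellTiter-Fluor was dispensed and the fluorescent signal quantified after a further hour.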

[13] = molecular target: Voltage-gated inwardly rectifying potassium channel KCNH2 (Homo sapiens) (UniProt Q12809); assay: Human Ether-a-go-go-Related Gene (hERG) channel small molecule antagonists: fluorescence cell-based qHTS assay (AID 1671200);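 further: hERG-expressing U2OS cells given a thallium stimulus after FluxOR II dye loading; series mostly up to about 77 µM; nearly all actives have a fitted effect of over 50% in size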
Chain of Voltage-gated inwardly rectifying potassium channel KCNH2 (Homo sapiens) (Q12809 whole entry, looked up): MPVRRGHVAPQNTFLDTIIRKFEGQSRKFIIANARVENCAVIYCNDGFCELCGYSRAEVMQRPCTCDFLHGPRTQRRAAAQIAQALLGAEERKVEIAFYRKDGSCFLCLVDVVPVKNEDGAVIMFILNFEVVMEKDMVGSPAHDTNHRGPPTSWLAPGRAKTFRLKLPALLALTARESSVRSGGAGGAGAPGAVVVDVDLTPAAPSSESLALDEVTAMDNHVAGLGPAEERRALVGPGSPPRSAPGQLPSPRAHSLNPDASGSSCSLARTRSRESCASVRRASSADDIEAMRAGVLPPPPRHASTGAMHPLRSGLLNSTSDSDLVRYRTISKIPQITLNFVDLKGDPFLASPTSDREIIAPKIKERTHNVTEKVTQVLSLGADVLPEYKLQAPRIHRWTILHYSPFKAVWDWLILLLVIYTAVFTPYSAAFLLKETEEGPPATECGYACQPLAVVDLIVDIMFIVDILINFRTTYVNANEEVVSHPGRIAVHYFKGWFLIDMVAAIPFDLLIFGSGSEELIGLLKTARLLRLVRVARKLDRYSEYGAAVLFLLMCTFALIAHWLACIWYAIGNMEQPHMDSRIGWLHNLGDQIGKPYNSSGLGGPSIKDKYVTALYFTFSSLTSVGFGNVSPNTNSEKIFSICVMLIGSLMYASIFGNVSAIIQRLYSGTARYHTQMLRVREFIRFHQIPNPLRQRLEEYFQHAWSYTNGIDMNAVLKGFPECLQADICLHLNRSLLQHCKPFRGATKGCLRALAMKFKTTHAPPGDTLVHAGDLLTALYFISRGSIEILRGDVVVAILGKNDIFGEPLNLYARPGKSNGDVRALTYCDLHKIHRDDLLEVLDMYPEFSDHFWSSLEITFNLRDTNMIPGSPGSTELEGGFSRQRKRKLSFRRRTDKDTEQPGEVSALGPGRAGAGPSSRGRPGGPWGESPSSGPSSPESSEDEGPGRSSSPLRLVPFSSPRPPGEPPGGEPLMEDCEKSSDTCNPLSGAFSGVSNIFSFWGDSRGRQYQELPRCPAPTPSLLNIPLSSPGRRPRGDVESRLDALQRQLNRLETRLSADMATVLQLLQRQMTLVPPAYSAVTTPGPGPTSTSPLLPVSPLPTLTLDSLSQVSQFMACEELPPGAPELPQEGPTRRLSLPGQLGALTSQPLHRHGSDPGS
Outline: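 Quantitative HTS in hERG-U2OS cells: thallium entry through the channel reports activity, read as continuous 480/540 nm fluorescence over 2 min after stimulus addition.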

[14] = molecular target: Cytochrome P450 2D6 (Homo sapiens) (UniProt P10635); assay: Cytochrome P450 Family 2 Subfamily D Member 6 (CYP2D6) small molecule antagonists: luciferase reporter qHTS assay (AID 1671196); further: nearly all actives have a fitted effect of over 50% in size; further: potency means the concentration at half of the fitted maximal effect
Chain of Cytochrome P450 2D6 (Homo sapiens) (P10635 whole entry, looked up): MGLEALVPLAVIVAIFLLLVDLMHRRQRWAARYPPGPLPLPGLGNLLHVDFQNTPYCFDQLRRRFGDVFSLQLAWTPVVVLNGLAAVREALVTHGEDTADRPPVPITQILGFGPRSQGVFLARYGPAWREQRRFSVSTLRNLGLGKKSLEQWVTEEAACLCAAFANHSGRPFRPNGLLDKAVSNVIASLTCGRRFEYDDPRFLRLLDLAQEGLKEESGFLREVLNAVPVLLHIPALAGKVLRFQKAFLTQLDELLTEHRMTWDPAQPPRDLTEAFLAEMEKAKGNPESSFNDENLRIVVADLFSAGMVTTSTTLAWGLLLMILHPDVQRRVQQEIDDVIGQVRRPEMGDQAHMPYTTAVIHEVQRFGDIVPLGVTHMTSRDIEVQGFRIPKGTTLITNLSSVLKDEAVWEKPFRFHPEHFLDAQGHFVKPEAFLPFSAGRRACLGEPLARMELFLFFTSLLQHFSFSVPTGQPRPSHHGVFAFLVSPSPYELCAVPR
Outline: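 Room-temperature luminescent CYP2D6 activity assay: compound preincubated 10 min with enzyme–substrate mix, NADPH-initiated reaction 1 h, detection reagent 20 min before reading.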

[15] = molecular target: Cytochrome P450 1A2 (Homo sapiens) (UniProt P05177); assay: Cytochrome P450 Family 1 Subfamily A Member 2 (CYP1A2) small molecule antagonists: luciferase reporter qHTS assay (AID 1671199); further: nearly all actives have a fitted effect of over 50% in size; further: potency means the concentration at half of the fitted maximal effect
Chain of Cytochrome P450 1A2 (Homo sapiens) (P05177 whole entry, looked up): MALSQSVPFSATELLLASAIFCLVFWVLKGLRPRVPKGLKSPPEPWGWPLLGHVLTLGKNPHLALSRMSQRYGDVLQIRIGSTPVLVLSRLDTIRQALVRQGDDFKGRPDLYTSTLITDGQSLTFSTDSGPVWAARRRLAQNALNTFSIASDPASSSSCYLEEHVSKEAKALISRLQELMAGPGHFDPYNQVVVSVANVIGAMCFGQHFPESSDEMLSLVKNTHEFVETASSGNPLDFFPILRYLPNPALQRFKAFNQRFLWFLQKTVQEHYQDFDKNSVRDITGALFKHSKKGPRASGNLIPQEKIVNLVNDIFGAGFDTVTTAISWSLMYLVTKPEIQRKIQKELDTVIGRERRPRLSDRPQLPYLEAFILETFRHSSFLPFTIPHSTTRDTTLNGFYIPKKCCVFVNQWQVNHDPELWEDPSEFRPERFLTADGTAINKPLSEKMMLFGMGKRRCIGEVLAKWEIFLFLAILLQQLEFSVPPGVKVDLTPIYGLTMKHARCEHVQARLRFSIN
Outline: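 Room-temperature CYP1A2 reaction with proluciferin substrate: compounds added from DMSO, 10 min preincubation, NADPH regeneration for 1 h. Luciferin detection reagent then added; luminescence recorded as RLU.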

[16] = molecular target: Cytochrome P450 3A4 (Homo sapiens) (UniProt P08684); assay: Cytochrome P450 Family 3 Subfamily A Member 4 (CYP3A4) small molecule antagonists: luciferase reporter qHTS assay (AID 1671201)
Chain of Cytochrome P450 3A4 (Homo sapiens) (P08684 whole entry, looked up): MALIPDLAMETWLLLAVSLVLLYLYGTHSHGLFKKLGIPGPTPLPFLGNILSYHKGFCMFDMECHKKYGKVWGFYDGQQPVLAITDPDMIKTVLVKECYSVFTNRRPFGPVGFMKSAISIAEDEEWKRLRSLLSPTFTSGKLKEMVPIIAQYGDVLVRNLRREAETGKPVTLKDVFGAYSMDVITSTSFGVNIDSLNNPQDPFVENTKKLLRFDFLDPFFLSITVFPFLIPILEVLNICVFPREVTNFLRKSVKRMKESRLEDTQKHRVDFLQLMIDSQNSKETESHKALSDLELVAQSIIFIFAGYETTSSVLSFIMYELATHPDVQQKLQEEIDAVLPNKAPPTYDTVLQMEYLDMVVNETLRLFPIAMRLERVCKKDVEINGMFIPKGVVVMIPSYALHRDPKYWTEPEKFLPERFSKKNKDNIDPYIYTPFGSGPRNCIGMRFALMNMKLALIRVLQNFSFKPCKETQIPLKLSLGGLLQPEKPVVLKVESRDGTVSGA
Outline: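 Inhibition of CYP3A4 is measured as loss of light: the enzyme converts a proluciferin substrate to luciferin, detected luminescently. Reaction ran 1 h at room temperature with NADPH regeneration after a 10 min compound preincubation.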

[17] = molecular target: Nuclear receptor subfamily 1 group I member 2 (Rattus norvegicus) (UniProt Q9R1A7); assay: Rat pregnane X receptor (rPXR) activation by small molecules, qHTS assay (AID 1346983); details: rPXR luciferase reporter cells, One-Glo luminescence, 24 h; max activation: active compounds read high; further: nearly all actives have a fitted effect of over 20% in size
Chain of Nuclear receptor subfamily 1 group I member 2 (Rattus norvegicus) (Q9R1A7 whole entry, looked up): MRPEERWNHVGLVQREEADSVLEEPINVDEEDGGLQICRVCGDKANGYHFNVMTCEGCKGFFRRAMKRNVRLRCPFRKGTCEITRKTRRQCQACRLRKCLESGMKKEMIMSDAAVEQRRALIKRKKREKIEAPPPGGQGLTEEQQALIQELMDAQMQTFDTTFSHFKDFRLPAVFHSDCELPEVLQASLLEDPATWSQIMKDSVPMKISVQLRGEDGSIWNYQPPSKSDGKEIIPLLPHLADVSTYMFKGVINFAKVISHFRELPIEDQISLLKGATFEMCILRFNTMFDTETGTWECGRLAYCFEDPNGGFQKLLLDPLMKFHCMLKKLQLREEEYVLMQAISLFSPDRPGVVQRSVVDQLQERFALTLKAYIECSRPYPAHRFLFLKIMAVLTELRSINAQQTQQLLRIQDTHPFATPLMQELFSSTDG
Outline: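 Cell-based rPXR luciferase reporter assay, 2,000 cells per well, rested 5hr at 37 C before compound addition in DMSO, then 24 hr at 37 C. One-Glo reagent was added and luminescence read after 30 min at room temperature.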

[18] = molecular target: Nuclear receptor subfamily 1 group I member 2 (Homo sapiens) (UniProt O75469); assay: CYP3A4 induction through human pregnane X receptor (PXR) by small molecules, qHTS assay (AID 1346984); further: nearly all actives have a fitted effect of over 40% in size
Outline: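 Cells (DPX-2; HepG2 with PXR element plus CYP3A4-promoter luciferase) settled 5hr, then were treated 24hr at 37C. A 3hr, 3uM-final Luciferin-IPA step preceded luminescence measurement with One-Glo.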
On the % scale 0 is the no-effect control and ±100 the full control effect.

O=S(=O)(O)CCO
inactive: outcome [1] | outcome [2] | outcome [3] | outcome [4] | Potency [5] | outcome [6] | Potency [7] | outcome [8] | Potency [9] | Potency [10] | Potency [11]

Cc1ncc([N+](=O)[O-])n1CC(O)CCl (centres undefined)
inactive: outcome [1] | outcome [2] | outcome [3] | outcome [4] | Potency [5] | outcome [6] | Potency [7] | outcome [8] | Potency [12] | Potency [13]

COCCOCCOCCOC
inactive: outcome [1] | outcome [2] | outcome [3] | outcome [4] | Potency [5] | outcome [6] | Potency [7] | outcome [8] | Potency [9] | Potency [14] | Potency [10] | Potency [15] | Potency [13] | Potency [16]

CNCc1ccccc1
inactive: outcome [1] | outcome [2] | outcome [3] | outcome [4] | Potency [5] | outcome [6] | outcome [8] | Potency [12] | Potency [9] | max activation [17] -0.758% | outcome [18] | Potency [15] | Potency [13] | Potency [16]

CCOC(=O)CC(CC(=O)OCC)(OC(C)=O)C(=O)OCC
active: Potency [11] 28.3 µM
inactive: outcome [1] | outcome [2] | outcome [3] | outcome [4] | Potency [5] | outcome [6] | Potency [7] | outcome [8] | Potency [12] | Potency [13] | Potency [16]

CCN(Cc1cccc(S(=O)(=O)O)c1)c1ccccc1
inactive: outcome [1] | outcome [2] | outcome [3] | outcome [4] | Potency [5] | outcome [6] | Potency [7] | outcome [8] | Potency [12] | Potency [9] | Potency [15] | Potency [16]
active: Potency [11] 17.8 µM

N#CCCOCCOCCC#N
inactive: outcome [1] | outcome [2] | outcome [3] | outcome [4] | Potency [5] | outcome [6] | Potency [7] | outcome [8] | Potency [9] | Potency [14] | Potency [10] | Potency [11] | Potency [16]
active: Potency [15] 39.9 µM

CC(C)COC(=O)COc1ccc(Cl)cc1Cl
active: Potency [11] 31.7 µM | Potency [15] 20 µM
inactive: outcome [1] | outcome [2] | outcome [3] | outcome [4] | Potency [5] | outcome [6] | Potency [7] | outcome [8] | Potency [9] | Potency [14]

O=C1NC2NC(=O)NC2N1 (centres undefined)
active: Potency [15] 35.6 µM
inactive: outcome [1] | outcome [2] | outcome [3] | outcome [4] | Potency [5] | outcome [6] | Potency [7] | outcome [8] | Potency [9] | Potency [10] | Potency [11] | Potency [13] | Potency [16]

CCCCC(CC)CNC(=O)CC(C)OC(=O)CCC(=O)O (centres undefined)
inactive: outcome [1] | outcome [2] | outcome [3] | outcome [4] | Potency [5] | outcome [6] | Potency [7] | outcome [8] | Potency [12] | Potency [9] | Potency [15] | Potency [13]

CC1(N)CCC(C(C)(C)N)CC1 (centres undefined)
active: Potency [14] 20 µM
inactive: outcome [1] | outcome [2] | outcome [3] | outcome [4] | Potency [5] | outcome [6] | outcome [8] | Potency [12] | Potency [9] | Potency [10] | Potency [11] | Potency [15] | Potency [13] | Potency [16]

CCC1COC(=O)O1 (centres undefined)
inactive: outcome [1] | outcome [2] | outcome [3] | outcome [4] | Potency [5] | outcome [6] | Potency [7] | outcome [8] | Potency [12] | Potency [9] | Potency [10] | Potency [11] | Potency [13] | Potency [16]

CCN1CN(CC)CN(CC)C1
inactive: outcome [1] | outcome [2] | outcome [3] | outcome [4] | Potency [5] | outcome [6] | Potency [7] | outcome [8] | Potency [9] | Potency [14] | Potency [10] | Potency [11] | Potency [15] | Potency [13] | Potency [16]

Cc1ccccc1OCC1CO1 (centres undefined)
inactive: outcome [1] | outcome [2] | outcome [3] | outcome [4] | Potency [5] | outcome [6] | outcome [8] | Potency [12] | Potency [9] | Potency [14] | Potency [11] | Potency [15] | Potency [13] | Potency [16]

CCCCC(CC)C(=O)OC(C)C (centres undefined)
inactive: outcome [1] | outcome [2] | outcome [3] | outcome [4] | Potency [5] | outcome [6] | outcome [8] | Potency [12] | Potency [9] | Potency [14] | Potency [10] | Potency [11] | Potency [15] | Potency [13]

O=S(=O)(O)c1cc(O)ccc1O
inactive: outcome [1] | outcome [2] | outcome [3] | outcome [4] | Potency [5] | outcome [6] | Potency [7] | outcome [8] | Potency [12] | Potency [13]

O=C(O)c1ccccc1C(=O)OCc1ccccc1
inactive: outcome [1] | outcome [2] | outcome [3] | outcome [4] | Potency [5] | outcome [6] | Potency [7] | outcome [8] | Potency [10] | Potency [15] | Potency [13]

CCCCCCCCC(=O)OCC
inactive: outcome [1] | outcome [2] | outcome [3] | outcome [4] | Potency [5] | outcome [6] | Potency [7] | outcome [8] | Potency [9] | Potency [14] | Potency [10] | Potency [11] | Potency [15] | Potency [13] | Potency [16]

COc1ccc(NS(=O)(=O)c2ccc(N)cc2)nn1
inactive: outcome [1] | outcome [2] | outcome [3] | outcome [4] | Potency [5] | outcome [6] | Potency [7] | outcome [8] | Potency [12] | Potency [13]
